Results published in PubChem BioAssay AID1963322 (National Center for Advancing Translational Sciences (NCATS), 2024).
Inconclusive results are not listed. Calls of active or inactive are those of the source. The call rests on the fitted dose curve.

These molecules were tested against cAMP-dependent protein kinase catalytic subunit alpha (Homo sapiens) (UniProt P17612) (assay: Protein Kinase A (PKA-HiBiT) SDR gain of signal screen). Details: PKA-HiBiT structural dynamics response (SDR), luminescence gain of signal; series mostly up to 32.9 µM; activity change, positive = signal gain: at the top concentration.
Procedure, shortened: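 PKA-N-HiBiT enzyme at 10 nM final was preincubated with compounds for 30 min at room temperature, protected from light. Nano-Glo HiBiT reagent was then added for 10 min, and luminescence was read by CCD imager. H-89 served as positive control.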

Activity change, positive = signal gain, inactive:
O=C1C(c2c(O)[nH]c3ccccc23)=Nc2ccccc21 5.12%, Cc1[nH]c(/C=C2\C(=O)Nc3ccc(S(=O)(=O)Cc4c(Cl)cccc4Cl)cc32)c(C)c1C(=O)N1CCC[C@@H]1CN1CCCC1 -38.9%, Cc1cc(-c2cc(O)ccc2Cl)cc2nnc(Nc3ccc(OCCN4CCCC4)cc3)nc12 -11.2%, Cc1ccc(C(=O)Nc2ccc(Oc3cc4cnn(C)c4cc3-c3cn[nH]c3)c(F)c2)c(=O)n1-c1ccc(F)cc1 8.3%, COc1cc2ncnc(Oc3cccc(NC(=O)Nc4cc(C(C)(C)C(F)(F)F)on4)c3)c2cc1OC 1.41%, Cc1cc(Nc2ncc3cc(-c4c(Cl)cccc4Cl)c(=O)n(C)c3n2)ccc1F -18.3%, Nc1ncccc1-c1nc2ccc(-c3ccccc3)nc2n1-c1ccc(C2(N)CCC2)cc1 2.31%, CCN1C(=O)CNc2ncc(-c3ccc(-c4ncn[nH]4)nc3C)nc21 -1.23%, O=C(NC1CCNCC1)c1[nH]ncc1NC(=O)c1c(Cl)cccc1Cl 1.69%, Cc1ccc(C(=O)Nc2ccc(CN3CCN(C)CC3)c(C(F)(F)F)c2)cc1C#Cc1cnc2[nH]ncc2c1 7.29%, COc1ccccc1-c1c[nH]c2ncc(-c3cncc(C(=O)N(C)C)c3)cc12 14.2%, O=C1CCC(N2C(=O)c3ccccc3C2=O)C(=O)N1 (centres undefined) -9.83%, Cc1sc2c(c1C)C(c1ccc(Cl)cc1)=N[C@@H](CC(=O)Nc1ccc(OCCOCCOCCOCCNc3cccc4c3C(=O)N(C3CCC(=O)NC3=O)C4=O)cc1)c1nnc(C)n1-2 (some centres undefined) 4.85%, CCCS(=O)(=O)Nc1ccc(F)c(C(=O)c2c[nH]c3ncc(Cl)cc23)c1F 6.54%
